Y pestis TopoI = Yersinia pestis topoisomerase I inhibitors, primary screen, biochemical, cleavage product accumulation, plate reader, single point | DNA topoisomerase I (Yersinia pestis CO92) | Y. pestis Topo-I cleavage product accumulation | activity, % at 10 µM | actives 0.064% (n = 360,000); in the data active = activity above about 50%, passing the limit was not always enough
MazEF act = activators of E. coli MazEF toxin-antitoxin RNase, primary screen, biochemical, fluorescence, uHTS | AID 504720, 2011 | actives 0.32% (n = 350,000) | FAM/BHQ RNA-DNA oligo cleavage fluorescence, 5 h | Endoribonuclease toxin MazF (Escherichia coli (strain K12)), P0AE70 | activation, % at 20 µM; in the data active = activation above about 50%
Target sequence (P0AE70 whole entry, looked up): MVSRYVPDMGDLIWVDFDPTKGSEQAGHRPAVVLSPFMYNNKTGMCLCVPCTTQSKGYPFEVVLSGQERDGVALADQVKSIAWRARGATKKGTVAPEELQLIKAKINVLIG
SSB-PriA inh = inhibitors of Klebsiella pneumoniae PriA binding to SSB C-terminal tail, primary screen, biochemical, AlphaScreen. PriA–SSB C-terminal tail interaction (Klebsiella pneumoniae). AlphaScreen SSBct-PriA binding, biotinylated peptide. inhibition, % at 33 µM. actives 0.6% (n = 430,000). AID 1272365, 2023; in the data active = inhibition mostly above about 37%, no sharp cut-off; inactive = mostly below about 20%;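 also: plate controls were negative control peptide for no effect and reference peptide for full effect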
SARS 3CLpro inh-1 = SARS-CoV 3CLpro protease inhibitors, primary screen, biochemical, quenched FRET | Replicase polyprotein 1ab (Severe acute respiratory syndrome coronavirus), P0C6X7 | actives 0.14% (n = 290,000) | recombinant SARS-CoV 3CLpro, quenched FRET peptide cleavage | inhibition, % at 6 µM; in the data active = inhibition above about 12%
SARS 3CLpro inh-2 = confirmation of SARS coronavirus 3C-like protease inhibitors, retest, confirmation, biochemical; shares compounds with SARS 3CLpro inh-1; QFRET protease activity assay, 3CLpro; inhibition, % at 6 µM; actives 36% (n = 380); in the data active = inhibition above about 13%
* hit, by the source's call; nt = no result given; ! = not active in a repeat. The list is not random: actives were taken first. Their share in the collection is about 0.9%.

SMILES	Y pestis TopoI	MazEF act	SSB-PriA inh	SARS 3CLpro inh-1	others
CCN1/C(=C\C=C2\C(=O)N(C)C(=S)N2C)Sc2ccccc21	9	-25	19	3
COc1ccc(Nc2oc(COc3ccc(C)cc3)nc2C#N)cc1	9	1	36	13*	SARS 3CLpro inh-2=0
CCC(C)N1C(=O)/C(=C/c2c(NCCCOC(C)C)nc3c(C)cccn3c2=O)SC1=S (configuration not stated)	5	-276	-7	0
COc1ccc(C(=O)Oc2cccnc2)cc1	-1	-5	-1	25*	SARS 3CLpro inh-2=39*
CC(C)Cn1c(C=NNc2nc3ccccc3[nH]2)nc2ccccc21	nt	nt	23	nt
Cc1cc(C(=O)Nc2cccc(-c3nc4ccccc4o3)c2)no1	nt	nt	3	nt
FC(F)(F)c1cccc(NC(=S)NNC(=S)NCc2ccccc2)c1	-11	-13	8	14*	SARS 3CLpro inh-2=2
Cc1c(C(=O)N(Cc2ccc(Cl)cc2)C2CCS(=O)(=O)C2)oc2ccccc12 (configuration not stated)	11	2	7	3
CSc1nsc(NC(=O)OCc2ccc(Cl)cc2)n1	-2	0	-41	13*	SARS 3CLpro inh-2=3
O=C(OCC(=O)N1c2ccccc2Sc2ccccc21)c1cccnc1	16	4	-3	21*	SARS 3CLpro inh-2=22*
O=C(/C=C/c1ccc(Cl)c([N+](=O)[O-])c1)NCc1cccnc1	0	7	-4	18*	SARS 3CLpro inh-2=18*
O=C(Cn1nnc2ccccc21)c1ccc(Br)cc1	-4	7	-8	57*	SARS 3CLpro inh-2=55*
COc1ccc(-c2cc(=Nc3ccccc3)c3cc(C)ccc3o2)cc1	13	-2	29	2
CC(=O)c1ccc(S(=O)(=O)NCCn2nc(-c3cccnc3)ccc2=O)cc1	nt	nt	0	nt
Cc1csc(N2CCCC2c2nc3cc(Cl)c(N4CCCCC4)cc3n2CCOCCO)n1 (configuration not stated)	28	1	12	nt
CC(=O)NC1C(=O)N(CCN2CCOCC2)c2ccc(F)cc21 (configuration not stated)	2	7	-1	12*	SARS 3CLpro inh-2=45*
Cc1cc(Cl)cc2c(N=Nc3ccccc3C(=O)O)c(O)[nH]c12	-3	-18	0	6
O=C(Nc1nc(-c2ccccn2)cs1)c1ccncc1	nt	nt	157*	nt
Cc1ccc2nc(SCC(=O)Nc3ccc(C)c(Cl)c3)nc(=O)n2c1	4	74*	-7	nt
O=C(NCC(=O)N1CCN(Cc2ccccc2)CC1)c1ccc(Br)cc1	12	2	-8	12*	SARS 3CLpro inh-2=2
O=C(c1ccc2nsnc2c1)N1CCC(CSC2=NCCS2)CC1	nt	nt	3	nt
CC(C)C[C@H](NC(=O)c1[nH]cnc1C(=O)N[C@@H](Cc1ccccc1)C(=O)OCc1ccccc1)C(=O)OC(C)(C)C	-4	1	-1	13*	SARS 3CLpro inh-2=6
COc1ccc(NC(=O)Cn2c(=O)n(Cc3ccccn3)c(=O)c3ncccc32)c(OC)c1	nt	nt	-10	nt
Cc1c(OCC(=O)N[C@@H](Cc2c[nH]c3ccccc23)C(=O)O)ccc2c1oc(=O)c1ccccc12	4	-2	4	14*	SARS 3CLpro inh-2=9
Oc1ccc(CNc2ccccc2)c2cccnc12	7	1	-16	1
SMILES	Y pestis TopoI	MazEF act	SSB-PriA inh	SARS 3CLpro inh-1	others
COc1ccc(CCNS(=O)(=O)c2c(Cl)cccc2Cl)cc1OC	nt	nt	-7	nt
Cc1ccc(C)c(OCCn2cc(/C=C(\C#N)C(=O)NCc3cccs3)c3ccccc32)c1	18	-6	-18	6
COc1ccccc1OCC(=O)Nc1ccc2c(c1)N(C(=O)c1ccco1)CCC2	nt	nt	-11	nt
CC(C)(C)OC(=O)C[C@@H]1C/C=C/C[C@H](CC(=O)N(CCO)Cc2ccccc2)C(=O)N2CCC[C@H]2COC1=O	nt	nt	-1	nt
O=C(Nc1nc(-c2ccccn2)cs1)c1sccc1C1CC1	nt	nt	114*	nt
O=C1c2[nH]nc(-c3ccccc3O)c2C(c2ccccc2F)N1Cc1ccco1 (configuration not stated)	4	0	16	13*	SARS 3CLpro inh-2=2
O=C(Cc1ccccc1)NCCOc1cccc(C(F)(F)F)c1	nt	nt	4	nt
O=C(CN1C(=O)c2ccccc2C1=O)Oc1ccc(F)cc1	nt	nt	nt	13*	SARS 3CLpro inh-2=10
